IL-1B inflam inh – inhibitors of inflammasome signaling (IL-1 beta secretion); THP-1 LPS/ATP IL-1B secretion, AlphaLISA, 16 h; active compounds read low; activity change, % at 57.5 µM; actives 4.7% (n = 360,000); in the data active means activity change below about -50%; inconclusive means mostly about -30% to -49%
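THP-1 cells pretreated 1 hr with compounds (up to 57.5 uM final), then stimulated with LPS (250 ng/mL final) plus ATP (1.25 mM final); secreted IL-1B measured by AlphaLISA after 16 hr, decreased signal indicating inhibition.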
HT1080-NT tox – kills 2HG-producing HT-1080-NT fibrosarcoma cells; actives 1.6% (n = 360,000); AID 686970; HT-1080-NT fibrosarcoma viability, CellTiter-Glo ATP luminescence, 48 h; Potency, µM (titrated, usually from 46.1 µM), without a hit: at the highest dose activity, negative = less viability, hits mostly cytotoxic;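 further: NT is the 2HG producing partner of a matched IDH1 knockdown line; potency means the concentration at half of the fitted maximal effect; 0% = DMSO-treated cells and -100% = media-only wells without cells; nearly all actives have a fitted effect of over 55% in size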
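A 48-hour cytotoxicity screen used HT-1080-NT cells plated 2 hours before compound delivery. ATP-based CellTiter-Glo luminescence measured viability, normalized to DMSO and no-cell controls.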
HT1080 IDH1KD tx – toxicity to HT-1080 IDH1 knockdown cells (counter line); Potency, µM (titrated, usually from 46.1 µM), for inactives: at the top dose activity, negative = toxicity, most hits filed as cytotoxic; actives 2% (n = 360,000); HT-1080 IDH1 knockdown viability, ATP luminescence, 48 h;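 further: potency means the concentration at half of the fitted maximal effect; 0% = DMSO wells and -100% = cell-free medium wells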
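After a 2 h attachment period, IDH1KD HT-1080 cells took pin-transferred compound for 48 h at 37 °C; ATP-based luminescence after 10 min room-temperature reagent incubation reported viability.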
DT40 TDP1 no CPT – qHTS for Inhibitors of human tyrosyl-DNA phosphodiesterase 1 (TDP1): qHTS in cells in absence of CPT. actives 15% (n = 420,000). AID 686978, 2013. DT40 Tdp1-/- hTDP1 cells, no CPT, ATP luminescence, 48 h. Potency, µM (highest dose often 46.2 µM), inactives show at the highest dose activity change, negative = growth inhibition, actives largely listed as inhibitors; further: potency means the concentration at half of the fitted maximal effect; nearly all actives have a fitted effect of over 55% in size
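Readout: luminescence from CellTiter-Glo after 30 min in the dark at RT. Cells: DT40 Tdp1-/- with stable hTDP1, 400/well. Exposure: compounds alone, ≥48 hr, 37 °C.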
TDP1 cell CPT – DT40-hTDP1 cell growth loss with CPT. chicken DT40 Tdp1-/-;hTDP1 cells + 20 nM CPT, ATP luminescence, 48 h. Potency, µM (highest dose often 46.2 µM), without a hit: at the highest dose activity change, negative = growth inhibition, actives largely listed as inhibitors. actives 12% (n = 420,000). AID 686979; further: potency means the concentration at half of the fitted maximal effect; nearly all actives have a fitted effect of over 55% in size
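Cell growth measured by CellTiter-Glo luminescence after a minimum 48 h, 37 C compound exposure with 20 nM CPT in Tdp1-knockout DT40 cells stably expressing hTDP1, seeded 400/well; qHTS titration format.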
Numbers without * were called inactive. Shown are actives, neighbours in structure and some others; about 19% of the full set was active somewhere. Unless noted, the call rests on the fitted dose curve; in most records, active means well fitted curve in the direction sought with a large enough effect; inconclusive means small, poorly fitted or top-dose-only effect, or another doubt; inactive means no such curve, though single readings can be large; an effect the other way counts as inactive or inconclusive. Unless noted, on the % scale 0 is the no-effect control and ±100 the full control effect.

`Cc1ccc(C(=O)C(C)OC(=O)Cc2n[nH]c(=O)c3ccccc23)cc1` (centres undefined) gave IL-1B inflam inh 8.6, HT1080-NT tox -12.7%, HT1080 IDH1KD tx -13.1%, DT40 TDP1 no CPT 18.4µM* and TDP1 cell CPT 11.6µM*.
`COc1cccc(CN2CCN(C(=O)c3cccc4ccccc34)CC2)c1` gave IL-1B inflam inh -17.8, HT1080-NT tox 10.9%, HT1080 IDH1KD tx 6.0%, DT40 TDP1 no CPT 11.3% and TDP1 cell CPT -1.6%.
Screening CCc1ccccc1OCC(=O)Nc1nc(-c2cccnc2)cs1 returned IL-1B inflam inh 122.9, HT1080-NT tox -38.6%, HT1080 IDH1KD tx inconclusive, DT40 TDP1 no CPT 3.26µM* and TDP1 cell CPT 3.26µM*.
For C/C(=C\c1ccc2c(c1)OCO2)C(=O)c1c(C)cc(C)[nH]c1=O the results were IL-1B inflam inh -23.2, HT1080-NT tox 0.1%, HT1080 IDH1KD tx -5.5%, DT40 TDP1 no CPT inconclusive and TDP1 cell CPT -21.5%.
`COc1ccc(-c2nc3sc(CCNS(=O)(=O)c4ccccc4)c(C)n3n2)cc1` gave DT40 TDP1 no CPT -20.0% and TDP1 cell CPT 16.8%.
`CCC(=O)N1CCN(c2ccccc2NC(=O)Cc2ccc(Cl)cc2)CC1` gave IL-1B inflam inh 0.0, HT1080-NT tox -18.3%, HT1080 IDH1KD tx -28.0%, DT40 TDP1 no CPT 23.1µM* and TDP1 cell CPT -14.9%.
For Cc1cc(C(=O)Cn2cc(C(F)(F)F)ccc2=O)c(C)n1-c1ccccc1 the results were IL-1B inflam inh -19.8, HT1080-NT tox -11.2%, HT1080 IDH1KD tx -6.7%, DT40 TDP1 no CPT inconclusive and TDP1 cell CPT inconclusive.
CCCCOC(=O)/C=C\C(=O)NC(N)=O was read as IL-1B inflam inh -105.2*, HT1080-NT tox inconclusive, HT1080 IDH1KD tx inconclusive, DT40 TDP1 no CPT inconclusive and TDP1 cell CPT inconclusive.
For COCc1c(C(=O)NCC(c2ccco2)N2CCCC2)oc2ccccc12 (centres undefined) the results were IL-1B inflam inh 29.1, HT1080-NT tox -11.1%, HT1080 IDH1KD tx -1.9%, DT40 TDP1 no CPT inconclusive and TDP1 cell CPT -25.0%.
`COc1cc(NC(=O)CN(c2cc(C)cc(C)c2)S(=O)(=O)c2c(C)noc2C)cc(OC)c1` gave IL-1B inflam inh -4.6, HT1080-NT tox 0.0%, HT1080 IDH1KD tx -4.6%, DT40 TDP1 no CPT inconclusive and TDP1 cell CPT 18.4µM*.
COC(=O)C1=NN(C(C)(C)CC(C)=O)C2C(=O)N(C3CCCCC3)C(=O)C12 (centres undefined) was read as IL-1B inflam inh 20.6, HT1080-NT tox -11.6%, HT1080 IDH1KD tx 15.6%, DT40 TDP1 no CPT -2.0% and TDP1 cell CPT -1.0%.
`Cc1cccc(CNC(=O)C2CCN(c3nnc(-n4c(C)ccc4C)s3)CC2)c1` gave DT40 TDP1 no CPT 16.4µM* and TDP1 cell CPT inconclusive.
`CCOc1cc(/C=C/c2ccc3cccc([N+](=O)[O-])c3n2)ccc1OCC(=O)N(C)C` gave IL-1B inflam inh -0.4, HT1080-NT tox 4.5%, HT1080 IDH1KD tx -15.2%, DT40 TDP1 no CPT inconclusive and TDP1 cell CPT 23.1µM*.
For COc1cccc(C(C(=O)NCc2ccco2)N(C(=O)Cn2nnc3ccccc32)C2CC2)c1OC (centres undefined) the results were IL-1B inflam inh 7.0, HT1080-NT tox 11.3%, HT1080 IDH1KD tx 12.7%, DT40 TDP1 no CPT 13µM* and TDP1 cell CPT 18.4µM*.
`Cc1cc(O)ccc1N/C=C/c1onc(C)c1[N+](=O)[O-]` gave IL-1B inflam inh inconclusive, HT1080-NT tox 16.4µM*, HT1080 IDH1KD tx inconclusive, DT40 TDP1 no CPT -22.4% and TDP1 cell CPT -13.6%.
Screening O=C(NC1CCN(Cc2ccccc2)CC1)c1ccc(I)cc1 returned DT40 TDP1 no CPT -11.8% and TDP1 cell CPT -22.2%.
COc1ccc(NC(=O)CCNS(=O)(=O)c2ccc3[nH]c(=O)oc3c2)cc1Cl was read as IL-1B inflam inh 28.9, HT1080-NT tox 12.3%, HT1080 IDH1KD tx 16.5%, DT40 TDP1 no CPT -3.4% and TDP1 cell CPT -0.6%.
COc1ccccc1CN=Cc1[nH]c2ccc(Br)c(Cl)c2c1O was read as IL-1B inflam inh -2.2, HT1080-NT tox 4.7%, HT1080 IDH1KD tx 9.8%, DT40 TDP1 no CPT inconclusive and TDP1 cell CPT inconclusive.
COc1ccccc1CNc1cc(-c2cccnc2)ncn1 was read as DT40 TDP1 no CPT -18.4% and TDP1 cell CPT inconclusive.
`COc1cccc(NC(=O)CCN2CCN(c3ccccc3)CC2)c1` gave DT40 TDP1 no CPT 10.3µM* and TDP1 cell CPT inconclusive.
Brc1ccc(-c2nnc(-c3ccccc3)c(N3CCSCC3)n2)cc1 was read as IL-1B inflam inh -0.7, HT1080-NT tox -12.5%, HT1080 IDH1KD tx -9.8%, DT40 TDP1 no CPT 25.9µM* and TDP1 cell CPT inconclusive.
C=CCC1(CC=C)CCCN1C(=O)C1CCC(=O)N(Cc2ccc(Cl)cc2)C1 (centres undefined) was read as IL-1B inflam inh 8.1, HT1080-NT tox inconclusive, HT1080 IDH1KD tx -0.6%, DT40 TDP1 no CPT 8.2µM* and TDP1 cell CPT 10.3µM*.
For COc1ccccc1CCNC(=O)Cc1c(C)c2cc3c(C(C)(C)C)coc3c(C)c2oc1=O the results were DT40 TDP1 no CPT 20.6µM* and TDP1 cell CPT 25.9µM*.
`COc1cc(/C=C(/C#N)C(=O)Nc2ccc(C)cc2)ccc1Oc1nc(Cl)ncc1F` gave IL-1B inflam inh 0.0, HT1080-NT tox inconclusive, HT1080 IDH1KD tx inconclusive, DT40 TDP1 no CPT 16.4µM* and TDP1 cell CPT 23.1µM*.
`CC(=O)NC(CC(=O)OCC(=O)N1CCN(S(=O)(=O)c2ccc(C)cc2C)CC1)c1ccccc1` (centres undefined) gave IL-1B inflam inh 11.3, HT1080-NT tox 2.9%, HT1080 IDH1KD tx -4.6%, DT40 TDP1 no CPT -27.0% and TDP1 cell CPT -8.7%.
`CCOC(=O)[C@]12CCCC=C1N(Cc1ccc3c(c1)OCO3)C(=O)[C@H](CC(=O)NCc1cccc(C(F)(F)F)c1)C2` gave IL-1B inflam inh 0.0, HT1080-NT tox 10.3µM*, HT1080 IDH1KD tx 16.4µM*, DT40 TDP1 no CPT 16.4µM* and TDP1 cell CPT inconclusive.
For CC1=C(C(=O)N(C(C)C)C(C)C)CC(CC(=O)NC(c2ccccc2)c2ccccc2)C(=O)N1Cc1ccc(C(C)(C)C)cc1 (centres undefined) the results were IL-1B inflam inh -59.4*, HT1080-NT tox inconclusive, HT1080 IDH1KD tx inconclusive, DT40 TDP1 no CPT inconclusive and TDP1 cell CPT inconclusive.
For O=C(CN(CC1CCCO1)C(=O)CCC(=O)Nc1ccccn1)NCC1CCCO1 (centres undefined) the results were IL-1B inflam inh 3.3, HT1080-NT tox 1.4%, HT1080 IDH1KD tx 6.8%, DT40 TDP1 no CPT -21.6% and TDP1 cell CPT 4.2%.
Screening Cc1ccccc1CS(=O)(=O)Cc1ccc(C(=O)NCc2ccc(F)cc2)o1 returned DT40 TDP1 no CPT 16.4µM* and TDP1 cell CPT inconclusive.

Source: PubChem
